Out of some 96,000 compounds screened, about 100 (0.1%) were called active.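 How the source made its calls: active means displacement above 50% at 20 µM plus a fluorescence interference ratio under 1.5; inactive means the rest.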 The sample as a whole holds a higher share of actives than the screen did. Potency and affinity values are given separately.

The assay concerns the target Bcl-2-like protein 10 (Homo sapiens) (UniProt Q9HD36). Briefly: Bcl-B/TR3 peptide binding disruption – biochemical, fluorescence polarization, FITC-TR3 peptide, selectivity assay for Bfl-1 inhibitor project, primary screen (AID 748).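 Further: plate controls were wells without compound for no effect and wells lacking Bcl-B protein for full effect.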 To be noted: FP displacement of FITC-TR3 peptide from Bcl-B; at 20 µM; active compounds read high. A general note: Fluorescence polarisation rises when a labelled molecule tumbles more slowly, as on binding a larger partner.
With `COc1ccc(OCC(=O)Nc2cccc3cccnc23)cc1`, the displacement is -0.2% (inactive).

As to `N/C(COc1ccc(F)cc1)=N\NC(=O)c1cccnc1Oc1ccccc1`, the displacement was 12.1% (inactive).

For the compound `Cc1ccc(NC(=O)c2nc[nH]c2C(=O)Nc2ccc(C)cc2)cc1`, the displacement was 4% (inactive).

Regarding `CC(C)CC(=O)c1c[nH]c(C(=O)NCCCn2ccnc2)c1`, the displacement is 0% (inactive).

As for `O=C1NC(c2ccco2)Nc2ccccc21` (configuration not stated), the displacement is -1.7% (inactive).

As to `Cc1ccc2c(Cl)cc(Cl)c(OCC(=O)NCc3ccco3)c2n1`, the displacement was 56.5% (active).

For `CCn1c(Cn2nnc(-c3ccccc3)n2)nnc1SCC(=O)Nc1ccc(N(C)C)cc1`, the displacement was 4.2% (inactive).

As to `CCOC(=O)c1c(COC(=O)c2ccco2)nc2ccccc2[n+]1[O-]`, the displacement was -4.9% (inactive).

For the compound `Cc1cc(NC(=O)COC(=O)[C@H](C)NC(=O)c2ccccc2)no1`, the displacement was 11.4% (inactive).

With `O=C(O)c1cc(-c2ccc(/C=N/Nc3ccc(Cl)cc3)o2)ccc1Cl`, the displacement was -20.9% (inactive).

For `Cc1cccc(Nc2nc(N)nc(CN3CCN(Cc4ccc5c(c4)OCO5)CC3)n2)c1`, the displacement is -2.8% (inactive).

In the case of `O=C(COC(=O)c1ccccc1)NCc1ccco1`, the displacement is 40.9% (inactive).

`COC(=O)c1ccc(N2CCC(C)CC2)c(N)c1`: the displacement was -13.4% (inactive).

On to `Cc1c(NS(=O)(=O)c2cccc(C(=O)NCc3ccccc3)c2)c(=O)n(-c2ccccc2)n1C`, for which the displacement is 0.4% (inactive).

For the compound `Cc1cc(C)n(-c2ccc(C(=O)Nc3ccc4c(c3)OCO4)cc2)n1`, the displacement is -4.8% (inactive).

Take `CCCCC(=O)Nc1cccc(NC(=O)CC)c1`: the displacement was -6.1% (inactive).

In the case of `CCS(=O)(=O)/N=C(\N)c1ccccc1`, the displacement was 2.5% (inactive).

As for `COc1ccc(C(C)=O)c2c(O)cccc12`, the displacement is -7% (inactive).

As to `C=CCN1C(=O)/C(=C2/Sc3ccccc3N2C)SC1=Nc1ccccc1C`, the displacement is -13% (inactive).

For the compound `CC(CC(=O)c1cccs1)CC(=O)c1cccs1`, the displacement was -2.6% (inactive).

For `c1csc(Cn2c(-c3cccs3)nc3ccccc32)c1`, the displacement is -27.7% (inactive).

Regarding `COc1cc(C2CC(=O)NC3=C2C(=O)CC(C)(C)C3)cc(OC)c1O` (configuration not stated), the displacement was -3.3% (inactive).

Turning to `Cc1ccc(CC(=O)NC(C)CCc2ccccc2)cc1` (configuration not stated), the displacement was 1% (inactive).

Regarding `Cn1c(C(C#N)C(=O)c2ccco2)nc2ccccc21` (configuration not stated), the displacement is 13.4% (inactive).

As for `COc1cccc(NC(=O)C(NC2CCCC2)c2ccccc2)c1` (configuration not stated), the displacement is 2.1% (inactive).

`CCCn1c(CCC(=O)O)ccc1-c1cccs1`: the displacement is 2.8% (inactive).

As to `O=C1CC(Cc2ccccc2)C(=O)N1Cc1ccco1` (configuration not stated), the displacement was 0% (inactive).

With `O=C(Nc1cccnc1)c1c(F)cccc1F`, the displacement was 7.8% (inactive).

As to `CCn1c(SCC(=O)c2ccc(O)c(O)c2)nnc1-c1ccccc1`, the displacement was 15.8% (inactive).

As to `CN(C)S(=O)(=O)N(Cc1ccc(Br)cc1)c1ccccc1`, the displacement is 0% (inactive).

Consider `CC(C)(C)NC(=O)c1sccc1C(=O)O`, for which the displacement was -1.7% (inactive).

Take `CCSc1nc(O)c(Cc2ccccc2)c(=O)[nH]1`: the displacement is 10.2% (inactive).

For the compound `CCSc1nc(N)c2c3c(sc2n1)CN(C)CC3`, the displacement was 1.8% (inactive).

Consider `CCn1c(SCC(=O)Nc2ccc(NC(C)=O)cc2)nnc1C1CC1`, for which the displacement is -2.2% (inactive).

On to `O=C(CCc1nc2ccccc2s1)OCC(=O)N1CCN(C(=O)c2ccco2)CC1`, for which the displacement was -8% (inactive).

In the case of `O=C(COC(=O)CCCN1C(=O)c2ccccc2C1=O)Nc1ncc(Cl)cc1Cl`, the displacement is 43.6% (inactive).

Regarding `Cc1ccccc1Oc1ccc(S(=O)(=O)NCCC(=O)O)cc1`, the displacement is 0.5% (inactive).

For `CCS(=O)(=O)N1CCN(c2cccc(C)c2C)CC1`, the displacement was 4.1% (inactive).

On to `Cc1cc(C)nc(Nc2ccc(C(=O)O)cc2)n1`, for which the displacement is 1.7% (inactive).

For `O=C(C[n+]1ccc(C(=O)N/N=C/c2ccc(Br)cc2)cc1)c1ccccc1`, the displacement was 43.2% (inactive).

With `Cc1nnc(SCCn2c(N3CCC(C)CC3)nc3c2c(=O)[nH]c(=O)n3C)s1`, the displacement is -6.3% (inactive).

Regarding `Brc1ccc(-c2nn3c(-c4ccco4)nnc3s2)o1`, the displacement was 30% (inactive).

As for `Cc1nnc2n(Cc3ccccc3)c(=O)c3c4c(sc3n12)COC(C)(C)C4`, the displacement is 4.4% (inactive).

With `CCCCn1c(CCC(=O)O)ccc1-c1cccs1`, the displacement was 4.3% (inactive).

For `Cc1ccc(CNC(=O)CCn2nc(-c3ccc(Cl)cc3)ccc2=O)cc1`, the displacement is -8.8% (inactive).

Turning to `COc1cccc(NC(=O)c2cnsn2)c1`, the displacement was 6.3% (inactive).

Turning to `Cc1cc(C)n(Cc2ccc(C(=O)O)cc2)n1`, the displacement is -12.7% (inactive).

Regarding `COc1ccccc1-n1nnnc1SCc1cc2c(cc1Br)OCO2`, the displacement was 2.6% (inactive).

Take `CCN(CC)CCC(=O)NC(C)(C)Cc1ccc(O)cc1`: the displacement was -7.8% (inactive).

With `COc1cc(C(=O)NCCC(=O)NCCCN2CCCCC2C)cc(OC)c1OC` (configuration not stated), the displacement is -7% (inactive).

With `COC(=O)Nc1c(C)nn(Cc2ccccc2C)c1C`, the displacement was -0.7% (inactive).

Turning to `Cc1ccc(CSCCNC(=O)c2ccc(N(C)S(=O)(=O)c3ccccc3)cc2)cc1`, the displacement is 0% (inactive).

As for `O=C(c1cccnc1)N1CCc2ccccc21`, the displacement was -1.9% (inactive).

For `COc1ccc(CNCC(O)(c2ccccc2)c2ccc(Cl)cc2)cc1` (configuration not stated), the displacement is -0.9% (inactive).

As for `CCCOc1cc(C)nc(-c2ccccc2O)n1`, the displacement is -2.4% (inactive).

`COc1ccc(Cl)cc1N1C(=O)[C@@H]2C(c3cccc(OC)c3OC)=NO[C@@H]2C1=O`: the displacement is 8.5% (inactive).

Take `O=C(Nc1ccc(N2CCOCC2)cc1)c1ccc2nc(-c3ccco3)c(-c3ccco3)nc2c1`: the displacement was 0% (inactive).

In the case of `O=C1c2sc3nc4c(c(=O)n3c2C(=O)N1c1ccccc1)CCC4`, the displacement is 7% (inactive).

As for `CC(=O)c1ccc2c(c1)C1C=CCC1C(c1ccncc1)N2` (configuration not stated), the displacement was -8.3% (inactive).

In the case of `CCCn1c(CN2CCN(C(=O)c3ccco3)CC2)nc2c1c(=O)n(C)c(=O)n2C`, the displacement is -3.6% (inactive).

In the case of `O=C(OC1CCCCC1)c1ccc(NC(=O)C2CCCCC2)cc1`, the displacement was 6.4% (inactive).

With `CS(=O)(=O)Nc1ccccc1C(=O)Nc1ccc2c(c1)OCCO2`, the displacement was -6.4% (inactive).

`Cc1cc(C)cc(CC2CC(=O)N(c3ccc(Cl)cn3)C2=O)c1` (configuration not stated): the displacement was -1% (inactive).

On to `CCC1=NNc2cccc3c(OC)ccc1c23`, for which the displacement is 83.6% (active).

Take `O=C1c2ccccc2C(=O)C12Cc1ccccc1N1CCN(c3ccccc3)CC12` (configuration not stated): the displacement was -0.1% (inactive).

As to `COc1ccc(-c2cc(C(F)(F)F)nc(SCC(=O)N3CCOCC3)n2)cc1OC`, the displacement is -2.2% (inactive).

Regarding `COc1ccc(-c2c(C)nn(-c3ccccc3)c2N)cc1`, the displacement was -8% (inactive).

Regarding `Cc1c(N(C(=O)c2cc(=O)[nH]c3ccccc23)C(C)C)c(=O)n(-c2ccccc2)n1C`, the displacement is -10% (inactive).

Take `Cn1nnnc1SCCNCc1ccccc1F`: the displacement was 1.2% (inactive).

As to `Cc1nnc(NC(=O)COc2ccccc2)s1`, the displacement is -16.7% (inactive).

`O=C(N1CCOCC1)N1CCN(c2nc(-c3ccccc3)cs2)CC1`: the displacement was -0.8% (inactive).

Take `Cc1cccc(C)c1NC(=O)CSc1nnc(-c2ccco2)c(-c2ccco2)n1`: the displacement is -4.1% (inactive).

For the compound `CCn1c(SCc2ccc(C#N)cc2)nnc1-c1cccc(Cl)c1`, the displacement was -1.6% (inactive).

Turning to `CCOc1ccc(/C=N/NC(=O)COc2ccccc2-c2ccccc2)cc1`, the displacement was 9.4% (inactive).

As to `Clc1ccc(CN(Cc2ccccc2)C(c2cccs2)c2nnnn2C2CCCC2)cc1` (configuration not stated), the displacement is -9.7% (inactive).

For `O=C(O)C(Cc1ccccc1)n1cccc1` (configuration not stated), the displacement was 3.2% (inactive).

In the case of `C=CCn1c(SCC(=O)NC2CCCC2)nc2scc(-c3ccco3)c2c1=O`, the displacement is 29.6% (inactive).

For the compound `O=C(c1ccc(=O)oc1)N1CCOCC1`, the displacement is -16.5% (inactive).

As for `CCOC(=O)c1[nH]c2c(c1C)C(=O)CC(c1ccco1)C2` (configuration not stated), the displacement was 10.9% (inactive).

For the compound `COc1ccc(C(=O)OCC(=O)c2ccc(C3CCCCC3)cc2)cc1`, the displacement was 0.1% (inactive).

Consider `Cc1ccc2c(Cl)cc(Cl)c(OCC(=O)NC(=O)NCc3ccco3)c2n1`, for which the displacement was -8% (inactive).

As for `O=C(CCCN1C(=O)CCC1=O)Nc1ccccc1F`, the displacement was 38.1% (inactive).

Turning to `CSc1nnc2n(Cc3ccccc3)c(=O)c3c4c(sc3n12)COC(C(C)C)C4` (configuration not stated), the displacement is 1.6% (inactive).

As for `CCOc1ccccc1N1CCN(C(=O)c2cc3c(s2)CCC3)CC1`, the displacement was 0.5% (inactive).

Take `CCOC(=O)C(C(=O)OCC)c1cc(Br)c2noc3c2c1C(=O)c1ccccc1-3`: the displacement is -31.4% (inactive).

As to `CCOC(=O)c1snc(-c2ccc(F)cc2)c1N`, the displacement was -3.1% (inactive).

Regarding `CC(C)n1c(SCCCc2ccccc2)nc2c1c(=O)[nH]c(=O)n2C`, the displacement was -3.8% (inactive).

Consider `Nc1cc(C(=O)O)ccc1N1CCCCCC1`, for which the displacement was 7% (inactive).

For `CC(=O)N1N=C(c2ccc3nccnc3c2)CC1c1ccccc1` (configuration not stated), the displacement is 6% (inactive).

Consider `c1ccc(-c2nn3c(Cn4nnc5ccccc54)nnc3s2)cc1`, for which the displacement was 0% (inactive).

Consider `Clc1ccc2nc(CN3CCCCC3)cn2c1`, for which the displacement is 10.1% (inactive).

Take `CCOc1cc(/C=C2\SC(=S)N(Nc3ccccc3)C2=O)ccc1O`: the displacement was -87.6% (inactive).

For `CC(C)Nc1nnc(SCC(=O)Nc2ccc(F)cc2)s1`, the displacement is 1.5% (inactive).

`CC(NC(=O)CSc1nnc(CC(=O)Nc2ccc(Cl)c(Cl)c2)n1C)c1ccccc1` (configuration not stated): the displacement is -13.6% (inactive).

Take `CCCOc1ccc(Cc2nn3c(=O)/c(=C/c4ccco4)sc3nc2=O)cc1`: the displacement is -5.7% (inactive).

`CCCn1c(C)cc(-c2csc(N)n2)c1C`: the displacement is 10.4% (inactive).

As to `O=C(N/N=C/C1C(c2ccccc2)C1(Cl)Cl)c1cccc(Br)c1` (configuration not stated), the displacement is -0.4% (inactive).

For the origin of these results see PubChem BioAssay AID748 (Sanford-Burnham Center for Chemical Genomics, 2007).
